The campaign covered roughly 360,000 compounds. About 17,000 (4.7%) were called active. Another 5% or so got no clear call; they are omitted. The full list was thinned out, with actives kept by preference. Unmarked numbers belong to inactive results. Cut-off read from the data, not from the text of the source: active = activity change below about -50%; inconclusive = mostly about -30% to -49%; inactive = weaker than that.
experiment: qHTS for Inhibitors of Inflammasome Signaling: IL-1-beta AlphaLISA Primary Screen; conditions: THP-1 LPS/ATP IL-1B secretion, 16 h; at 57.5 µM, active compounds read low
In short: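 THP-1 cells pretreated 1 hr with compounds (up to 57.5 uM final), then stimulated with LPS (250 ng/mL final) plus ATP (1.25 mM final); secreted IL-1B measured by AlphaLISA after 16 hr, decreased signal indicating inhibition.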
% is set by controls: 0 for no effect and ±100 for the full control effect.

SMILES | activity change
CCCCC(C(=O)OCC(=O)c1ccc(OC)cc1)N1C(=O)c2ccccc2C1=O (stereo not drawn) | -57.4% (active)
CCCCn1c(N)c(N(CC(C)C)C(=O)c2cnc(C)cn2)c(=O)[nH]c1=O | -2.8%
CCCCN1CC(C)(C)[C@H](CC(=O)Nc2ccc(Br)cc2)C1=O | -25.6%
Cc1ccccc1C(=O)OC1OC(=O)C(Cl)=C1Nc1ccccc1 (stereo not drawn) | -17.8%
CC1(C(=O)NCc2cccc3ccccc23)CCN1Cc1ccc(-c2ccccc2)o1 (stereo not drawn) | -22.3%
CC1C(C)N(C(=O)CCl)c2ccccc2N1C(=O)CCl (stereo not drawn) | -101% (active)
CCS(=O)(=O)N1CCN(C(=O)c2cccs2)CC1 | 38.7%
COC(=O)C1=CN(c2c(C)cc(C)cc2C)C(N)=C(C#N)C1c1cccc(F)c1 (stereo not drawn) | -11.3%
Cc1ccccc1-n1c(SCC(=O)NCc2cccs2)nnc1-c1ccncc1 | -2.89%
Cc1cc(=O)c2ccc(NC(=O)c3ccccc3)cc2[nH]1 | -15.4%
COc1cccc(OC)c1C(=O)N1CCN(Cc2ccccc2F)CC1 | -14.9%
C=CCN1CCN(c2ccncc2S(=O)(=O)N2CCN(C)CC2)CC1 | -7.51%
CC(=O)Nc1ccc(NC(=O)c2ccc3c(c2)C(=O)N(c2ccccc2C)C3=O)cc1 | 0%
COc1cc(/C=C(\C#N)c2nc3ccccc3[nH]2)ccc1O | -65.7% (active)
COc1ccc(CCNc2cc(N3CCN(C(=O)c4ccccc4OC)CC3)ccc2[N+](=O)[O-])cc1OC | 42.9%
COCCN(CCOC)S(=O)(=O)c1ccc(/C(O)=C(\C#N)c2nc3ccccc3[nH]2)cc1 | -11.3%
O=C(NNC(=O)C(O)c1ccccc1)NC1CCCCC1 (stereo not drawn) | 14.4%
O=C(c1cn2ccccc2n1)N1CCc2c([nH]c3ccccc23)C1c1ccccn1 (stereo not drawn) | -15.2%
COc1cc(/C=N/O)cc(Br)c1OS(=O)(=O)c1ccc(C)cc1 | -4.12%
COC(=O)c1ccc(CSc2nnc(N)s2)o1 | -16.4%

SMILES | activity change
NC(=O)c1ccc(NC(=O)COC(=O)c2c3c(nc4ccccc24)/C(=C\c2ccc4c(c2)OCO4)CCC3)cc1 | -3.47%
Cc1cnc(NC(=O)c2ccccn2)s1 | -99.9% (active)
O=C(NCc1cccnc1)c1cc(S(=O)(=O)N2CCOCC2)c(Cl)cc1Cl | 16.2%
O=c1[nH]c(N2CCN(Cc3ccc4c(c3)OCO4)CC2)nc2c1CCCC2 | 4.34%
O=C(OC12CC3CC(CC(C3)C1)C2)c1ccc(NCc2cc(O)ccc2O)cc1 | -102% (active)
CCOC(=O)c1c(NC(=O)c2ccc(S(=O)(=O)N(C)CC3CCCO3)cc2)sc2c1CC(C)(C)NC2(C)C (stereo not drawn) | -16.8%
O=C(CC(c1ccccc1)c1ccccc1)NCC(O)c1ccc([N+](=O)[O-])cc1 (stereo not drawn) | -69.4% (active)
COC1=CC(=O)OC(c2ccc(OC)cc2)C1 (stereo not drawn) | -17.1%
CC(C)c1ccc(/C=C/C(=O)NCCCN2CCOCC2)cc1 | -1.14%
Cc1ccc(N2CCN(C(=O)c3cccs3)CC2)c(C)c1 | -56% (active)
O=S(=O)(Nc1ccc(O)c2ccccc12)c1ccc(OC(F)(F)F)cc1 | -70.3% (active)
CCC(C)(C)c1ccc(OCC(=O)N(C)C)c(C(C)(C)CC)c1 | -90.9% (active)
Nc1cccc(OCCCCCOc2cccc(N)c2)c1 | -27.6%
C=CC[C@@H](Cc1ccc(F)cc1)C(=O)OC[C@H]1CCCN1C(=O)[C@H](CC=C)CC(=O)N(CCO)Cc1ccccc1 | -21.2%
CCCC(=O)Nc1nc2ccc(NC(=O)c3c(F)c(F)c(OC)c(F)c3F)cc2s1 | 11.7%
C/C(=N\N=C(N)N)c1ccc(Cl)cc1 | -86.4% (active)
COc1ccc(CN2C[C@H]3CON(C)[C@H]3C[C@H]2c2ccc(-c3cccc(F)c3)cc2)cc1 | 11.4%
CCCCN(C(=O)c1cccc(N2C(=O)c3ccccc3C2=O)c1)c1c(N)n(CCCC)c(=O)[nH]c1=O | 13%
Fc1ccc2[nH]c3c(N4CCSCC4)ncnc3c2c1 | -62% (active)
C[C@H]1CN([C@@H](C)CO)S(=O)(=O)c2ccc(-c3cccc(F)c3)cc2O[C@@H]1CN(C)C | -2.69%

SMILES | activity change
O=C(c1ncn2c1c(=O)[nH]c1ccccc12)N1CCc2ccccc2C1 | 1.53%
Cc1cc(OC(=O)c2ccccc2)c([N+](=O)[O-])c(=O)[nH]1 | -9.86%
Cc1noc(C)c1COC(=O)c1cc2ccccc2cc1O | -1.49%
C=CCNC(=O)CCCC(=O)NCC=C | 0%
Cn1c(=N)n(CC(O)c2ccccc2)c2ccccc21 (stereo not drawn) | 35.9%
CCOC(=O)C1(CCOC)CCN(Cc2ccc(C(=O)OC)cc2)CC1 | 4.83%
CC(OC(=O)CCC(=O)c1ccccc1)C(=O)Nc1ccc(F)cc1 (stereo not drawn) | 9.85%
COc1ccc(N2C(=O)CC(N3CCC(C(N)=O)CC3)C2=O)cc1 (stereo not drawn) | -4%
COc1ccc(CNC(=O)C2CCN(S(C)(=O)=O)CC2)cc1 | 14.1%
COCCCNC(=O)c1ccc(-c2c(C)noc2C)c2ccoc12 | 46.4%
O=C(Nc1cccc2ccccc12)NC1CC1 | -13.6%
CC(=O)c1c(N2CCOCC2)nc(=S)n(-c2cc(C)ccc2C)c1C | -14.3%
O=C(/C=C/c1ccc(F)cc1)NC(=S)NNC(=O)c1cccnc1 | 20.7%
C#CCOCCOCCOCCNc1nc(N2CCN(C(=O)Cn3cc(CCO)nn3)CC2)nc(N2CCN(C(=O)Cn3cc(CCCN=C(N)N)nn3)CC2)n1 | 12.6%
CC1CC(=O)N(CC(=O)Nc2cccc(Cl)c2)c2ccccc2S1(=O)=O (stereo not drawn) | -6.86%
CCOc1ccc(C(O)Cn2c(=N)n(CCN3CCCCC3)c3ccccc32)cc1 (stereo not drawn) | -60.3% (active)
CSc1ccccc1NC(=O)c1ccc2c(c1)CCN2S(C)(=O)=O | -9.72%
O=C(COc1nc2ccccc2nc1N1CCOCC1)NCC(F)(F)F | 0.929%

Source: PubChem BioAssay AID743279 (National Center for Advancing Translational Sciences (NCATS), 2014)
